Reference: PubChem BioAssay AID1035470 (Broad Institute, 2014)
The campaign covered roughly 1,800 compounds. Fewer than 10 were called active. Roughly 16% stayed inconclusive and do not appear here.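 Rule for the calls: active = compound lowering the normal-ribosome reporter at least twice as much as the humanized-ribosome reporter, growth loss under a set limit; inconclusive = no clear call, values can overlap the other calls; inactive = the rest.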 A selection follows. Potency and affinity values are given separately.

Assay: growth inhibition of wild-type GFP E. coli versus G2058-humanized strain, dose response, G2058 mutant RFP vs wild-type GFP, cherry-pick, two tests (AID 1035470)
Details: E. coli WT-GFP vs G2058-humanized RFP, fluorescence, 24 h; series mostly up to 50 µM

outcome, inactive:
CC1(C)CC(=O)c2cnc(N3CCc4ccccc43)nc2C1
S=c1nc(-c2cc(Cl)cc(Cl)c2)[nH][nH]1
O=[N+]([O-])c1ccc(NCCNCCOc2nonc2-c2ccccc2)c([N+](=O)[O-])c1
Cc1nn2c(NCc3ccccn3)cc(C(C)C)nc2c1-c1ccccc1
O=S(=O)(NOCc1ccc(Cl)cc1)c1ccc(Cl)cc1
O=C(Nc1ccc2c(c1)OCCO2)C1C(c2ccccc2)=Nc2ccccc2N1C(=O)c1cccnc1 (centres undefined)
O=C(COc1ccccc1Cl)Nc1nc(-c2ccncc2)cs1
CCOc1ccccc1N1CC(C(=O)Nc2cccc(S(=O)(=O)N3CCCCC3)c2)CC1=O (centres undefined)
COc1ccc(-c2csc3ncn(-c4ccc(C)cc4)c(=O)c23)cc1OC
O=C(NCc1nnnn1-c1ccc(Cl)cc1)c1ccc([N+](=O)[O-])o1
O=[N+]([O-])c1cccc(COc2ccc(CN3CCOCC3)cc2)c1
C[C@@H]1CN([C@@H](C)CO)C(=O)c2cc(NC(=O)C3CC3)ccc2O[C@H]1CN(C)C(=O)Nc1ccc(C(F)(F)F)cc1
CCN(CC(=O)Nc1cccc(S(=O)(=O)N2CCCC2)c1)CC(=O)Nc1ccccc1OC
COC(=O)c1ccc2nc(-c3ccco3)c(Cc3ccc(C)cc3)n2c1
COc1ccc(CC(=O)Nc2cc(S(=O)(=O)Nc3ccc(OC)cc3)ccc2OC)cc1
CC(C)CNc1nc(S(=O)(=O)c2ccccc2)c(Cl)s1
O=C(CN1CCCCC1)n1c2ccccc2c2ccccc21
O=C1c2ccccc2C(c2nnnn2Cc2ccccc2)N1Cc1cccc(F)c1 (centres undefined)
Cc1nn(CC(=O)c2ccc(Br)s2)c(C)c1[N+](=O)[O-]
Brc1ccc(-n2cnc(-c3ccccc3)c2)cc1
NC(=O)c1cccnc1Oc1ccc(Cl)cc1Cl
CCc1ccc(NC(=O)CCc2c(C)nn(-c3ccc(N4CCCCC4)nn3)c2C)cc1
COc1ccc2c(c1)-c1nc(N)sc1CC2
CC(C)(C)N(Cc1ccccc1)C(=O)COC(=O)Cn1cnc2ccccc2c1=O
COc1ccc(OC)c(NC(=O)CN(C)CC(=O)Nc2ccccc2Br)c1
O=C(c1ccccc1)C1CN(Cc2ccccc2)CCC1(O)c1ccccc1 (centres undefined)
CCC1(CC)NC(=O)N(CC(=O)N2N=C(c3ccc(Cl)cc3)CC2c2ccco2)C1=O (centres undefined)
CCOc1ccccc1C(=O)NCC(=O)OCCOc1cccc(Cl)c1
O=C(Nc1cc(F)ccc1F)N1CCCCN2[C@@H](CO)[C@H](c3ccc(-c4ccncc4)cc3)[C@@H]2C1
